Data from PubChem BioAssay AID2781 (National Center for Advancing Translational Sciences (NCATS), 2010).
Calls of active or inactive are those of the source.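 Rule for the calls: active = compound whose NMR saturation transfer difference test with menin is positive, showing direct binding to the protein; inactive = the rest.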

Target: Menin (Homo sapiens) (UniProt O00255)
Assay: Confirmation of Inhibitors Targeting the Menin-MLL Interaction in MLL Related Leukemias: NMR spectroscopy to verify direct binding of compounds to menin
Conditions: purified menin, NMR STD binding, 100 uM
How it was run: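 Binding was checked by 600 MHz STD NMR in pH 7.5 phosphate buffer (50 mM phosphate, 50 mM NaCl, 1 mM DTT). Samples held 100 uM compound and 2.5 uM menin, alone or with 25 uM wild-type MLL peptide.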

Chain of Menin (Homo sapiens) (O00255 whole entry, looked up): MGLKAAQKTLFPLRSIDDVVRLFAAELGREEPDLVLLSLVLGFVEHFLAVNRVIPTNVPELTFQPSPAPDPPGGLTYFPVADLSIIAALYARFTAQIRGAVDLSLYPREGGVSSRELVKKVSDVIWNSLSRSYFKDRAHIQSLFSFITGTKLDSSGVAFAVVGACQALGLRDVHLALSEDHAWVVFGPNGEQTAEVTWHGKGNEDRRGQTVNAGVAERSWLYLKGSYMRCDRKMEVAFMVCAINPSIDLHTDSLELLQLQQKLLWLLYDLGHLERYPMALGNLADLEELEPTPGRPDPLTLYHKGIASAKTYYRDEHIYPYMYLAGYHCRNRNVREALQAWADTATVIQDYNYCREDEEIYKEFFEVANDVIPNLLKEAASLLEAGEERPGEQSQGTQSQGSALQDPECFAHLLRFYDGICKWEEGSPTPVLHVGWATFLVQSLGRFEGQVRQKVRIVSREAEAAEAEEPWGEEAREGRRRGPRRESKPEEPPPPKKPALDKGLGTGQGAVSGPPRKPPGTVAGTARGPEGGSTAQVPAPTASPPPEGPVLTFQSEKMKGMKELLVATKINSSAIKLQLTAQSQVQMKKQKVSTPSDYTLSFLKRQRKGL

Row | Structure (SMILES) | outcome
1 | CCOc1ccc2c(c1)C(NC(C)=O)C(=O)N2CCN1CCOCC1 (stereo not given) | inactive; negative
2 | CCNC(=S)N1CCN(c2nc(CC)nc3sc4c(c23)CCCC4)CC1 | inactive; negative
3 | CCc1cc2c(N3CCN(C(=O)c4ccco4)CC3)ncnc2s1 | inactive; negative
4 | O=C(Nc1cc(Br)ccc1O)c1cc(-c2ccco2)on1 | inactive; negative
5 | O=C(O)c1ccccc1NS(=O)(=O)c1cccc(-n2sc3ccccc3c2=O)c1 | inactive; negative
6 | CC1CCCCN1S(=O)(=O)c1ccc(C(=O)Nc2ccccc2-c2nc3ccccc3[nH]2)cc1 (stereo not given) | inactive; negative
7 | Cc1nc(N2CCN(C)CC2)c2c3c(sc2n1)CCCC3 | inactive; negative
8 | COC(=O)c1ccccc1NC1=C/C(=N\S(=O)(=O)c2ccc(C(=O)O)cc2)c2ccccc2C1=O | inactive; negative
9 | CCCC[n+]1c2ccccc2cc2ccccc21 | inactive; negative
10 | CCOC(=O)c1cnc2ccc(OC)cc2c1Nc1ccc(N2CCN(C)CC2)cc1 | inactive; negative
11 | O=C(Nc1cc(Br)ccc1O)c1cc(-c2ccc3c(c2)OCO3)on1 | inactive; negative
12 | Cc1sc2ncnc(NC3CCN(Cc4ccccc4)CC3)c2c1C | active; positive
13 | CC(=O)NC1C(=O)N(CCN2CCOCC2)c2ccc(Cl)cc21 (stereo not given) | inactive; negative
14 | O=C(Nc1ccc(F)c(Cl)c1)c1cc(-c2ccco2)on1 | inactive; negative
15 | CCN(CC)Cc1cc2[nH]c3c4ccc(Cl)cc4ncc3c2cc1OC | inactive; negative
16 | CS(=O)(=O)c1ccc2nc(NC(=O)Nc3cccc(Cl)c3)sc2c1 | inactive; negative
17 | CCOC(=O)c1cnc2ccc(OCC)cc2c1N1CCN(C)CC1 | active; positive
18 | CCNc1ccccc1CP(=O)(c1ccccc1)c1ccccc1O (stereo not given) | inactive; negative
19 | O=C(CSc1nc(O)cc(=O)n1-c1ccccc1)c1ccc(Br)cc1 | inactive; negative
20 | CCc1ccc2c(c1)C(NC(C)=O)C(=O)N2CCN1CCOCC1 (stereo not given) | inactive; negative
